# Data published in PubChem BioAssay (NCI).
# About 83,000 compounds went through this panel and 20% of them were active in at least one assay; those are over-represented in the sample as a whole.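 Step 1: grow cells in 96-well plates. Step 2: add test compound at a single concentration. Step 3: incubate 48 h. Step 4: record percent growth.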 Values without a mark were called inactive. Activity calls are given as the source filed them. The calls were made as follows: active = growth percent below 10; inactive = the rest.
# Test system: UACC-62 melanoma
# Test: NCI-60 one-dose screen, 48 h (100 = growth as untreated, 0 = no growth, -100 = all killed)
# Conditions: 10 µM
row,Compound,growth
1,Cc1ccc(C(=O)N2C/C(=C/c3ccc(F)cc3)C(=O)/C(=C/c3ccc(F)cc3)C2)cc1,86.3%
2,COc1cc(NC(=O)CCSc2nc3ccc(C)cc3c(=O)n2Cc2ccccc2)cc(OC)c1OC,85%
3,O=C(Nc1cccc(-n2cc(-c3ccncc3)c(-c3cc(O)cc(Cl)c3)n2)c1)Nc1ccc(Cl)c(C(F)(F)F)c1,-1.44% (active)
4,CCC(=O)N1C/C(=C/c2ccc(Br)cc2)C(=O)/C(=C/c2ccc(Br)cc2)C1,-80.3% (active)
5,COc1cc(Cl)cc(-c2nn(-c3cccc(NC(=O)c4ccc(N5CCOCC5)c(C(F)(F)F)c4)c3)cc2-c2ccncc2)c1,67.8%
6,O=C(C[P+](c1ccccc1)(c1ccccc1)c1ccccc1)C[P+](c1ccccc1)(c1ccccc1)c1ccccc1,-79.6% (active)
7,Nc1ccn(C2CC(O)C(CO)O2)c(=O)n1 (centres undefined),100%
8,COc1ccc(Nc2nc3ccc(NC(=O)NC4CCCCC4)cc3[nH]c2=O)cc1,94.6%
9,CC1(C)CCC(=NNC(N)=S)CC1,103%
10,CCOC(=O)C1(CC(C)C)CCOC1=O (centres undefined),96.7%
11,N#Cc1cc(-c2cc3ccccc3o2)oc1N,29.2%
12,COc1ccc(-c2nc3ncccn3c2-c2nnc(-c3ccsc3C)o2)cc1,78.3%
13,Oc1[nH]c2cc(Cl)ccc2c1/C=c1/ccc2c(c1)N=C(c1cc(F)cc(F)c1)N=2,36.4%
14,CCCCCCCCCCCC[n+]1ccc(C(N)=O)cc1,29%
